A selection: hits, their analogues and other compounds. The true share with any hit is near 3.9%.
N-glyco inh: increase of ERlucT glycosylation luciferase signal, primary screen, N-linked glycosylation inhibitor project, D54 ERlucT cells, luminescence, set 2 | D54 ERlucT glycosylation luciferase reporter, 24 h; percent of 100 nM tunicamycin response | hit rate 0.23% among 360,000 | reporter increase, % at 12.5 µM;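 active = mean luciferase reporter signal, scaled so untreated is 0 and the glycosylation-blocking control 100, at or above a set limit in every replicate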;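 note: luciferase carries N-glycosylation sites so blocking glycosylation raises the light; 0% = median of neutral control wells and 100% = median of 100 nM tunicamycin wells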
SUMO Mot1 rescue: yeast Mot1-301 growth rescue at high temperature, primary screen, SUMOylation pathway inhibitor project, S. cerevisiae, ATP luminescence, 38.5C; S. cerevisiae Mot1-301 growth rescue; percent above DMSO median, 100 means doubled; growth rescue, % at 18.8 µM; hit rate 1% among 320,000; AID 2716, 2010;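 active = every valid replicate shows activation above 250% relative to neutral control wells; inactive = the rest, any valid replicate at or below 250%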;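 note: OY570 slx delta 5 strain wells were the positive control but not used for scaling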
NSD2 HMT inh: NSD2 histone methyltransferase inhibitors, primary screen, biochemical, AlphaScreen, single concentration, set 2. Histone-lysine N-methyltransferase NSD2 (Homo sapiens), O96028. NSD2 peptide methylation, 120 min. inhibition, % at 12.5 µM. hit rate 0.54% among 310,000; in the data active = inhibition above about 50%
ALR H2O2 inh: inhibitors of human ALR sulfhydryl oxidase, primary screen, biochemical, H2O2 detection, HRP-luminol luminescence, single point; inhibition, % (test concentration not listed); FAD-linked sulfhydryl oxidase ALR (Homo sapiens), P55789; purified ALR, DTT oxidation; AID 485317, 2010; hit rate 3.8% among 290,000;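 active = mean replicate inhibition above about 79%, with every replicate also reaching it, limit read from the data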
CDK5 inh: inhibitors of human CDK5/p35 kinase, primary screen, biochemical, single concentration | Cyclin-dependent kinase 5 (Homo sapiens) + Cyclin-dependent kinase 5 activator 1 (Homo … | Recombinant CDK5/p35, ADP-Glo luminescence, 60 min | inhibition, % at 10 µM | hit rate 0.01% among 330,000;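 active = highest replicate inhibition of at least 50% and at least 75% of replicates reaching 50%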;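 note: plate controls were DMSO neutral control for no effect and GW8510 at 10 µM for full effect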
Target sequence (Q00535 whole entry, looked up): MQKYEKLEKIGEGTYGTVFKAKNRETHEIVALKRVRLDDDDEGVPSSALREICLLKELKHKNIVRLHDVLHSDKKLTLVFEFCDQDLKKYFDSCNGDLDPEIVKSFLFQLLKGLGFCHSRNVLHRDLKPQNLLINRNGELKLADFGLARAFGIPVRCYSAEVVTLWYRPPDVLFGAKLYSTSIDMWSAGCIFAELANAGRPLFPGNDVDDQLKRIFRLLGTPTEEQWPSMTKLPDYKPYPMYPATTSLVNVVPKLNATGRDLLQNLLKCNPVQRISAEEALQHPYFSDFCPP
Target sequence (Q15078 whole entry, looked up): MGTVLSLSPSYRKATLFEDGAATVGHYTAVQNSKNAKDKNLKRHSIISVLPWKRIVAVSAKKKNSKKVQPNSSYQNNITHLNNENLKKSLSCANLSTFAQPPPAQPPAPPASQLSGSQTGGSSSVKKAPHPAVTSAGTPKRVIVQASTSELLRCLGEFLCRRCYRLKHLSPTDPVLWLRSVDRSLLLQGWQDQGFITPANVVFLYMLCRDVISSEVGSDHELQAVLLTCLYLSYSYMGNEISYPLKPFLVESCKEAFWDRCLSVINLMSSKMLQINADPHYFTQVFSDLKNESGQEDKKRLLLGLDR
CASP6 VEID inh: human caspase-6 inhibitors, primary screen, biochemical, VEID-R110 fluorescence, single point, set 2. inhibition, % at 12.5 µM. purified caspase-6, Z-VEID-R110 cleavage fluorescence. hit rate 0.53% among 350,000;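 active = mean inhibition across replicates at least about 35%, with every replicate also reaching that limit, limit read from the data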;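 note: 0% = median of neutral control wells and 100% = no fluorescence left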
Mot1 SUMO dose: growth restoration of Mot1-301 yeast on galactose, dose response, SUMO pathway inhibitor project, whole organism, S. cerevisiae, ATP luminescence, cherry-picked samples. shares compounds with SUMO Mot1 rescue. S. cerevisiae Mot1-301 galactose growth, 24 h; -100 = growth of slx-deleted rescue strain. growth activity, percent, % at 42 µM. 2,300 tested, under 10 active;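 active = Signal drops as the depositor expects, and the fitted half-maximal dose is no more than ten times the top valid tested dose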;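 note: more negative values mean stronger growth rescue toward the control strain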
* hit, by the source's call; [ ] = remark or other dose.

For CCCCCCCN1C(Nc2ccccc2)=NC[C@@H]1CC(C)C the results were N-glyco inh -5.5, SUMO Mot1 rescue 610.7*, ALR H2O2 inh -3.9, CDK5 inh 0.0, CASP6 VEID inh 5.4 and Mot1 SUMO dose -1.0[21 µM].
Screening CC(C)(C)OC(=O)N1CCN(C(=O)c2ncn(Cc3ccccc3)c2C(=O)N2CCN(C(=O)OC(C)(C)C)CC2)CC1 returned N-glyco inh 0.1, SUMO Mot1 rescue -0.2, ALR H2O2 inh 3.6, CDK5 inh 0.7 and CASP6 VEID inh -0.3.
CC(=O)c1cccc(NC(=O)CN(c2cccc(F)c2)S(C)(=O)=O)c1 was read as N-glyco inh 0.3, SUMO Mot1 rescue 681.8*, CDK5 inh -3.6 and Mot1 SUMO dose -0.3.
CC(=O)NCCc1nc2cc(NC(=O)c3ccc(F)cc3)ccc2n1C was read as N-glyco inh -2.7, SUMO Mot1 rescue 741.0*, ALR H2O2 inh -8.7, CDK5 inh -2.0, CASP6 VEID inh -8.7 and Mot1 SUMO dose 0.5.
Screening Cc1noc(C)c1NC(=O)N(C)C[C@H]1OCCCC[C@@H](C)Oc2ccc(NC(=O)NC3CCCCC3)cc2C(=O)N([C@H](C)CO)C[C@@H]1C returned CASP6 VEID inh -1.8.
For CCOc1ccc(NC(=O)Nc2ccc3nsnc3c2)cc1 the results were N-glyco inh 0.2, SUMO Mot1 rescue active, NSD2 HMT inh -2.2, ALR H2O2 inh -28.5, CDK5 inh -0.9, CASP6 VEID inh -0.9 and Mot1 SUMO dose 0.6.
`COc1ccc(CCNC(=O)c2cc(-c3ccco3)on2)cc1OC` gave N-glyco inh 63.3*, SUMO Mot1 rescue 566.1*, NSD2 HMT inh -4.2, ALR H2O2 inh -5.5, CDK5 inh 1.1, CASP6 VEID inh -2.7 and Mot1 SUMO dose -0.8.
Screening Cc1ccc(S(=O)(=O)N2CCOCC2)cc1NC(=O)COC(=O)CCC(=O)c1cccs1 returned N-glyco inh 1.8, SUMO Mot1 rescue 522.1*, NSD2 HMT inh 0.7, CDK5 inh 0.4 and Mot1 SUMO dose 0.7.
CC1Cc2ccccc2N1C(=O)CNc1cccc(S(=O)(=O)N2CCCC2)c1 (configuration not stated) was read as N-glyco inh -1.3, SUMO Mot1 rescue active, NSD2 HMT inh 0.2, ALR H2O2 inh -3.6, CDK5 inh -0.4, CASP6 VEID inh 0.1 and Mot1 SUMO dose -0.4.
Screening COC(=O)C(CC(C)C)NC(=O)CNC(=O)c1ccccc1C (configuration not stated) returned N-glyco inh -0.5, SUMO Mot1 rescue active, NSD2 HMT inh 1.5, ALR H2O2 inh -4.6, CDK5 inh 0.0 and Mot1 SUMO dose -0.1.
Screening CCCCn1c(=N)n(CC(=O)c2ccco2)c2ccccc21 returned N-glyco inh -3.5, SUMO Mot1 rescue -2.7, NSD2 HMT inh 1.8, ALR H2O2 inh -1.3, CDK5 inh -0.2 and CASP6 VEID inh -1.1.
Cc1c(NC(=O)c2ccc(N(C)S(C)(=O)=O)cc2)c(=O)n(-c2ccccc2)n1C was read as N-glyco inh -2.2, SUMO Mot1 rescue active, NSD2 HMT inh -0.6, ALR H2O2 inh 0.9, CDK5 inh -2.1, CASP6 VEID inh -1.7 and Mot1 SUMO dose 0.5.
Screening C/C=C/c1cnc2c(c1)C(=O)N([C@@H](C)CO)C[C@@H](C)[C@H](CN(C)C(=O)CN1CCOCC1)O2 returned CASP6 VEID inh 10.3.
CC1CCCN(C(=O)Cc2ccc(F)cc2)C1 (configuration not stated) was read as N-glyco inh 0.5, SUMO Mot1 rescue 407.6*, NSD2 HMT inh -2.5, CDK5 inh -0.7 and Mot1 SUMO dose -0.2.
`Cc1cc(C)nc(SCC2COc3ccccc3O2)n1` (configuration not stated) gave N-glyco inh -0.3, SUMO Mot1 rescue 393.5*, NSD2 HMT inh -3.5, ALR H2O2 inh 6.9, CDK5 inh -0.1 and Mot1 SUMO dose 0.6.
`C/C(=N\NS(=O)(=O)c1ccccc1)c1cccc(NC(=O)c2cccc(Cl)c2)c1` gave N-glyco inh 4.0, SUMO Mot1 rescue -1.8, NSD2 HMT inh 5.6, ALR H2O2 inh -1.0 and CDK5 inh 1.4.
`COc1ccc(-n2c3c(cc(C(=O)NCC(=O)c4ccccc4)c2=O)C(=O)CC(C)(C)C3)cc1` gave N-glyco inh -2.7, SUMO Mot1 rescue 443.0*, NSD2 HMT inh 31.8, CDK5 inh 4.7, CASP6 VEID inh 0.4 and Mot1 SUMO dose -0.2.
Screening Cc1cc(C)n2nc(SCC(=O)NC3CCCC(C)C3C)nc2n1 (configuration not stated) returned N-glyco inh 0.9, SUMO Mot1 rescue 516.8*, NSD2 HMT inh 5.3, CDK5 inh -0.4, CASP6 VEID inh 10.0 and Mot1 SUMO dose -0.1.
Screening C[C@@H]1CN([C@@H](C)CO)C(=O)Cc2cc(NC(=O)Nc3ccc4c(c3)OCO4)ccc2O[C@H]1CN(C)S(=O)(=O)c1ccc(Cl)cc1 returned CASP6 VEID inh 4.4.
COc1cc(/C=C(/C(=O)c2cccs2)c2nc3ccccc3[nH]2)ccc1O was read as N-glyco inh 12.3, NSD2 HMT inh 4.2, ALR H2O2 inh inconclusive and CDK5 inh -0.1.
For O=C(NCCCN1CCOCC1)C1CCC(=O)N1CCc1ccccc1 (configuration not stated) the results were N-glyco inh 1.6, SUMO Mot1 rescue 407.9*, ALR H2O2 inh -18.1, CDK5 inh -0.9, CASP6 VEID inh -2.6 and Mot1 SUMO dose -0.8.
Screening COc1ccc(CCN(C)CCCC(C#N)(c2ccc(OC)c(OC)c2)C(C)C)cc1OC (configuration not stated) returned N-glyco inh -2.3, CDK5 inh -1.7 and Mot1 SUMO dose -0.2.
For CCCC(C)NC(=O)c1ccc2[nH]c3c(c2c1)CC(C)CC3 (configuration not stated) the results were N-glyco inh 2.8, SUMO Mot1 rescue 3.3, NSD2 HMT inh 3.8, ALR H2O2 inh 12.2 and CDK5 inh 1.5.
For Cc1ccc(/C=C/C(=O)O)cc1S(=O)(=O)N(CCO)CCO the results were N-glyco inh 3.6, SUMO Mot1 rescue 389.7*, NSD2 HMT inh 2.7, ALR H2O2 inh -0.5, CDK5 inh -2.5 and Mot1 SUMO dose 0.3.
For COc1ccc(S(=O)(=O)Nc2ccc3c(c2)C(=O)N([C@@H](C)CO)C[C@H](C)[C@@H](CN(C)C(=O)Cc2ccccc2)OCCCC[C@@H](C)O3)cc1 the results were CASP6 VEID inh -0.9.

Source: PubChem BioAssay
